Data from PubChem BioAssay AID647 (Vanderbilt High Throughput Screening Facility, 2007).
Hit rate of the full screen: of about 2,200 compounds, about 1,400 (64%) were called active.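 Rule for the calls: active = luminescence in either replicate above plate mean of wells with a partly effective reference agonist dose plus 3 SD; inactive = the rest.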 The set was probably picked from earlier hits. This excerpt belongs to a sample that is enriched for actives.

Assay: isoproterenol-driven CRE-luciferase response modulation in HEK293 cells, confirmation, counter-screen for D1 allosteric modulator project, cell-based, secondary assay 2, luminescence (AID 647);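 note: isoproterenol raises cAMP through native beta-adrenoceptor Gs so signal bypasses D1; raw luminescence counts from the Envision reader with one value per duplicate well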
Conditions: isoproterenol EC30 counter-screen, at 10 µM, stronger effect = higher value

Row | Compound | luminescence
1 | CCC(=NCc1ccco1)c1c(O)n(Cc2ccccc2)c(=O)[nH]c1=O | 3640 (active)
